High-throughput results deposited in PubChem by National Center for Advancing Translational Sciences (NCATS).
HTT aggregate – inhibitors of mutant huntingtin aggregate formation in PC12 cells; hit rate 1.1% among 220,000; PC12 HttQ103-GFP aggregates, Acumen cytometry, 40 h; Potency, µM (titrated, usually from 46.1 µM), hits mostly inhibitors; AID 1688; further: nearly all actives have a fitted effect of over 60% in size
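Aggregate formation scored by laser-scanning cytometer (488 excitation, 500–530 emission) in lysed PC12 cells expressing Q103-GFP after 100 nM tebufenozide induction; library tested in dose series, with ATPLite reagent added in the multiplex.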
PNC inhibitor – perinucleolar compartment assembly inhibition | hit rate 3.1% among 140,000 | activity change (PNC), negative = inhibition, % at 10 µM | PC3M PTB-GFP, PNC prevalence imaging, 16 h; active compounds read low | AID 2417;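 active means readout at or below -70, meaning at least 70% loss of cells showing the perinucleolar compartment, a nuclear body marking cancer cells; inconclusive means readout between -30 and a set limit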
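Read-out is percentage of cells bearing a perinucleolar compartment, from automated 20x imaging of fixed, Hoechst-stained PC3M PTB-GFP cells. Cells were seeded 4 h, then exposed 16 h to compound (23 nl of library stock) in duplicate plates.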
HTT ATP protect – Huntington cell model cytoprotection by ATP luminescence. PC12 HTT-Q103 induced, cytoprotection, ATP luminescence, 40 h. Potency, µM (highest dose often 56.4 µM), hits mostly activators. hit rate 0.14% among 230,000. AID 1471; further: nearly all actives have a fitted effect of over 45% in size
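ATP quantification (ATPlite) reports survival of PC12 cells in which tebufenozide, 100 nM final, switches on Htt exon 1 with 103 glutamines linked to GFP; compounds are titrated.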
IMPase cell inh – IMPase inhibition in cells; P97697; CHO-M1 cells, IP1 accumulation, HTRF TR-FRET ratio; inhibition (IP1 accumulation), % at 46.1 µM; 120,000 tested, under 10 active; AID 901; active means well fitted curve in the direction sought with a large enough effect in the signal ratio, not every such curve was filed as active; inconclusive means small, poorly fitted or top-dose-only effect, or a change in a side signal; inactive means no such curve, though single readings can be large or run the other way; the % refers to the signal ratio;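 further: cells stimulated with carbachol in lithium chloride buffer; higher means more IMPase inhibition seen as more IP1 and lower FRET ratio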
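CHO-M1, 2000 cells/well, cultured 16–30 h; cpd up to 46 uM; carbachol (50 uM solution, stimulation buffer w/ 50 mM LiCl, pH 7.4), 30 min 37C; IP-One TR-FRET, 10 min RT; Ex 320/Em 665, 620; Hill-fit AC50.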
IMPase Li cell – membrane-permeable IMPase blocker, potentiated with lithium; CHO-M1 cells, IP1 TR-FRET (IP-One), carbachol + lithium; Potency, µM (highest dose often 59.4 µM), hits mostly inhibitors; hit rate 0.35% among 210,000; AID 1457;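 further: IP1 builds up when IMPase is blocked and the TR-FRET signal falls; nearly all actives have a fitted effect of over 50% in size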
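Test compounds were applied to CHO-M1 cells previously cultured for 16–30 h at 2000 per well. A small lithium amount accompanied them; after 30 min at 37C, IP1 was quantified by TR-FRET.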
NPSR antagonist – blocks cAMP signaling of the human neuropeptide S receptor; Q6W5P4; CHO-NPSR cells, cAMP TR-FRET, antagonist mode; Potency, µM (series often up to 38.3 µM), usual class: inhibitors; hit rate 1% among 220,000; further: nearly all actives have a fitted effect of over 50% in size
Target sequence (Q6W5P4 whole entry, looked up): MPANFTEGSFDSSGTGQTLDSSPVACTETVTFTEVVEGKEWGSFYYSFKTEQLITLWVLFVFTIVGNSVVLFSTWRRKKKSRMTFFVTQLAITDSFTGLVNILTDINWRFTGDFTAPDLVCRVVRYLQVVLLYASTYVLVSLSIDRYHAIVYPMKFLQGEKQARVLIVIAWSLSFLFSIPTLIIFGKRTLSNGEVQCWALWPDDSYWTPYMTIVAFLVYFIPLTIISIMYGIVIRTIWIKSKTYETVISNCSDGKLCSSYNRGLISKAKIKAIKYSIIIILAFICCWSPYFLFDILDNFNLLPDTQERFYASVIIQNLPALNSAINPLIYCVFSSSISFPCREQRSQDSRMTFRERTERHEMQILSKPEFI
A number is an active result; . = inactive; ? = inconclusive; / = not tested or not shown; [ ] = dose if it differs, or a comment. In the library only some 3.4% were active in any assay of this set; here they are far more common. Unless noted, the call rests on the fitted dose curve; in most records, active means well fitted curve in the direction sought with a large enough effect; inconclusive means small, poorly fitted or top-dose-only effect, or another doubt; inactive means no such curve, though single readings can be large; an effect the other way counts as inactive or inconclusive.

SMILES	HTT aggregate	PNC inhibitor	HTT ATP protect	IMPase cell inh	IMPase Li cell	NPSR antagonist
Cc1ccc(-c2nnc(Nc3ccc(F)cc3)c3ccccc23)cc1S(=O)(=O)NC(C)C	/	/	/	.	/	/
CN1COc2ccc3ccccc3c2C1	.	/	?	/	.	.
Cc1ccccc1-n1c(SCC(=O)NC(N)=O)nc2sc(-c3ccccc3)cc2c1=O	.	.	.[10 µM]	/	11µM	.
S=C(Nc1ccc(Cl)cc1)c1nc2ccccc2s1	.	.	.	.	.	.
CCOC(=O)/C(C#N)=C\C=C1C=CN(C)C=C1	.	.	.	?	.	13µM
Cc1ccc(N=N/C(=C\O)C(=O)c2ccncc2)cc1	.	.	.	.	.	10µM
CCCCCc1nnc(NC(=O)Cn2cnc3ccccc3c2=O)s1	.	-111	.[10 µM]	.	.	.
Clc1ccc(-n2cnnn2)cc1	.	.	.[10 µM]	.	.	.
Cn1c(=N)n(CC(=O)O)c2ccccc21	5.62µM	.	.	.	.	.
CN(C)c1ccc(P(=O)(Nc2ccc([N+](=O)[O-])cc2)N2CCOCC2)c(NC(=O)c2cccs2)c1 (stereo not drawn)	.	-80	.[10 µM]	.	.	.
COC(=O)[C@@]1(Cc2ccccc2)[C@H]2c3cc(C(=O)N(C)C)n(Cc4ccc(O)c(OC)c4)c3C[C@H]2CN1C(=O)c1ccccc1	/	/	?	/	.	/
Cn1c(-c2c(N)n(C3CCCC3)c3nc4ccccc4nc23)nc2ccccc21	.	-94	.	.	.	.
CC(NC(=O)c1ccc(C(C)(C)C)cc1)C(=O)O (stereo not drawn)	.[9.22 µM]	.	.	.	.	.
C[N+](C)([O-])Cc1cc(-c2ccccc2)ccc1O	/	/	.[10 µM]	/	.	/
Cc1ccc(NC(=O)CCNS(=O)(=O)c2cccc3nonc23)cc1	?	.	.	.	.	.
CO/N=C/c1ccc(N2CCN(C(=O)c3ccc(F)cc3)CC2)c([N+](=O)[O-])c1	13µM	.	.[10 µM]	.	.	.
CC(C)(C)OC(=O)[C@H](C1N[C@@H](C(=O)O)C(C)(C)S1)N1C(=O)c2ccccc2C1=O (stereo partly drawn)	/	/	/	/	.	/
C=CCOc1cccc(C2C(C(=O)c3ccco3)=C(O)C(=O)N2CCN(CC)CC)c1 (stereo not drawn)	.	-134	.[0.074 µM]	.	.	.
CO/C=C\C=C/c1nnn(-c2ccc(Cl)cc2)n1	.	-94.4	/	/	.	.
CCN(CC)CCCNC(=O)c1cc2c(-c3ccc(Cl)cc3)nn(C)c2s1	.	.	.	.	.	?
Cc1cccc(C)c1NC(=O)C[N+](C)(C)C	/	/	.	.	.	.
O=c1c(O)c(-c2ccccc2)oc2ccccc12	/	/	/	/	.	/
Cc1nc2c(c(=O)n1CCC1=CCCCC1)c1nc3ccccc3nc1n2/N=C/c1ccco1	.	.	.[0.074 µM]	?	.	10µM
NS(=O)(=O)c1ccc(CCNC(=O)c2cc(-c3ccc(Br)cc3)nc3ccccc23)cc1	.	/	.[10 µM]	/	.	.
O=C(NC1CCCCC1)N1CCCC(c2nc(-c3ccc(S(=O)(=O)N4CCCC4)cc3)no2)C1 (stereo not drawn)	.	.	.	.	.	.
SMILES	HTT aggregate	PNC inhibitor	HTT ATP protect	IMPase cell inh	IMPase Li cell	NPSR antagonist
COc1ccc(/C(N)=N/OC(=O)C2CCC(=O)N2S(=O)(=O)c2ccc(C)cc2)cc1 (stereo not drawn)	.	-89	.[0.074 µM]	/	.	.
CCn1c2c(c3cc(Br)ccc31)CCC/C2=N\O	.	.	.	?	11µM	.
COc1ccc(OCC(=O)NC(=S)Nc2ccc3c4c(cccc24)CC3)cc1	.	.	/	/	7.1µM	.
COc1cc(/C=N/Nc2nc(=O)[nH]nc2C)cc([N+](=O)[O-])c1O	.[9.22 µM]	/	.[10 µM]	/	/	?
CC(=O)OCC1O[C@@H](O[C@@H]2C[C@H]3C(C)(C)[C@H](OC(C)=O)CC[C@]3(C)[C@H]3CC[C@]45C[C@]4(CC[C@H]5[C@@H](C)C[C@@H](O)[C@H](O)C(C)(C)O)[C@@]32C)[C@H](O)[C@@H](O)[C@@H]1O (stereo partly drawn)	?	-115	/	/	.	?
O=C(NCc1nc2ccccc2[nH]1)c1cccs1	.	-87	.[10 µM]	.	.	.
CC(C)N(C(=O)CSc1nnc(NC(=O)C2CCC2)s1)C(C)C	.	-102	.[1.9 µM]	.	.	.
CN(C)c1ccc(/C=C/c2ccc3c4ccccc4ccc3[n+]2-c2ccccc2)cc1	4µM	/	.[10 µM]	/	.	10µM
Cc1ccc(-c2csc(=Nc3cccnc3)n2CCCN2CCCC2=O)cc1C	.	.	.[10 µM]	/	.	.
O=C(Nc1ccc(Cl)cc1)/C(=C/c1cccc(O)c1)c1nc2ccccc2s1	.[0.0738 µM]	?	.[0.074 µM]	/	.	10µM
CCC(=O)NC(=S)Nc1ccc(-c2nc3ccccc3s2)cc1	.	.	.[10 µM]	.	11µM	.
Cc1cc(NC(=O)CCSc2nc(-c3ccco3)cc(C(F)(F)F)n2)no1	.	.	.	.	.	.
COc1ccc(C(=O)c2cc([N+](=O)[O-])ccc2N2CCOCC2)cc1	?	-84	.[0.074 µM]	/	.	.
